Compound activity: PubChem, National Center for Advancing Translational Sciences (NCATS)
Rows were chosen to be rich in hits. Some 21% of all compounds tested hit in one or more screens of this group.
Cycloheximide cs = Cycloheximide Counterscreen for Small Molecule Inhibitors of Shiga Toxin | cell reporter, cycloheximide protein synthesis inhibition counterscreen | max response, % | hit rate 12% among 300,000; in the data active = max response mostly above about 13%, no sharp cut-off; inactive = mostly below about 14%; note: read at 38.3 µM for the half of the compounds with a filed dose
Pf growth 96h = Primary qHTS for delayed death inhibitors of the malarial parasite plastid, 96 hour incubation | P. falciparum luciferase reporter growth, 96 h | Potency, µM (top dose mostly 28.7 µM), actives largely listed as inhibitors | hit rate 6.9% among 320,000; active = well fitted inhibition curve with a large enough effect; inconclusive = small, poorly fitted or top-dose-only effect, or another doubt; inactive = no such curve, though single readings can be large or run the other way
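Cell-based qHTS: luciferase-tagged P. falciparum in erythrocytes (2% hematocrit, 0.05% parasitemia final) incubated with compounds for 96 hours, 37 C, 5% CO2; luciferase detection reagent then added and luminescence measured.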
Shiga inhibitor = A qHTS for Small Molecule Inhibitors of Shiga Toxin; Vero cells, Shiga toxin protein synthesis inhibition reporter; inhibition, % at 38.7 µM; hit rate 9.2% among 290,000; AID 2315, 2010; in the data active = inhibition mostly above about 28%, no sharp cut-off; inactive = mostly below about 43%
SARS PLP yeast = qHTS of Yeast-based Assay for SARS-CoV PLP; hit rate 0.19% among 330,000; Potency, µM (doses to about 32.9 µM), usual class: activators; S. cerevisiae expressing SARS-CoV PLpro, growth rescue; note: nearly all actives have a fitted effect of over 55% in size
NS1 function inh = qHTS Assay for Inhibitors of Influenza NS1 Protein Function | Potency, µM (top dose mostly 46.1 µM) | AID 2326, 2010 | hit rate 0.4% among 270,000; note: actives are rising curves; nearly all actives have a fitted effect of over 50% in size
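Growth recovery, yeast-based: influenza A NS1 expressed in S. cerevisiae causes slow growth, and suppressors are detected by OD600. The parent strain without NS1 is used as positive control.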
Pf growth 48h = Primary qHTS for delayed death inhibitors of the malarial parasite plastid, 48 hour incubation. hit rate 5.9% among 310,000. Potency, µM (doses to about 28.7 µM), most hits filed as inhibitors. P. falciparum luciferase growth in erythrocytes, 48 h; active = well fitted inhibition curve with a large enough effect; inconclusive = small, poorly fitted or top-dose-only effect, or another doubt; inactive = no such curve, though single readings can be large or run the other way
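Cell-based growth assay: transgenic P. falciparum expressing firefly luciferase, cultured in red cells within RPMI 1640 containing 0.5% w/v Albumax, 24 mM bicarbonate and gentamycin. A drop in luciferase activity indicates inhibition.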
Numbers stand for hits; 0 = inactive; ? = inconclusive; - = no result given; + = active, no number; [ ] = remark or other dose. Unless noted, calls come from the whole dose curve.

SMILES	Cycloheximide cs	Pf growth 96h	Shiga inhibitor	SARS PLP yeast	NS1 function inh	Pf growth 48h
O=[N+]([O-])c1ccc2nc(-c3ccncc3)[nH]c2c1	32.5	5.22µM	0	0	0	2.08µM
N#Cc1ccc(OCC(=O)N2CCCC2=O)cc1	-	0	-	0	-	?
COc1cc(NC(=O)c2csc(-c3ccncc3)n2)cc(C(=O)Nc2cccc(C(F)(F)F)c2)c1	0	5.22µM	0	0	0	?
COc1ccc(C(CNC(=O)c2c(C)nn(Cc3ccc(C)cc3)c2Cl)N2CCOCC2)cc1 (stereo unspecified)	-	?	-	0	-	10µM
O=C(COc1ccc(Cl)cc1)N(Cc1ccccc1)c1ccccn1	0	?	0	0	0	0
COc1cccc(C(c2nnnn2CCc2ccccc2)N2CCN(c3ccccc3)CC2)c1OC (stereo unspecified)	0	?	0	0	0	4.7µM
CC(=O)Nc1sc2c(c1C#N)CCCCC2	18	-	0	0	0	?
COc1ccc(SCCc2nnc(-c3ccccc3)o2)cc1	0	0	0	0	0	0
COc1ccc(N2CCN(C(=O)COc3ccc4ccccc4c3)CC2)cc1	0	9.3µM	0	0	0	0
CC(C)CCOc1ccc(C(=O)NNC(=O)CNC(=O)c2ccccc2F)cc1	-	-	-	0	-	-
CC(C)Nc1nc(NC(C)C)nc(SCCOC(=O)Nc2ccc(Cl)cc2Cl)n1	21.5	0	0	0	0	0
COc1ccc(C2(C)NC(=O)N(CC(=O)NC(C)c3ccc(CC(C)C)cc3)C2=O)cc1 (stereo unspecified)	0	0	0	0	0	-
CCCCCCCCCCCCCCCCSCC(COC)COP(=O)([O-])OCC[N+](C)(C)C (stereo unspecified)	0	-	0	-	-	-
O=S(=O)(Cc1ccc(Cl)cc1)NCc1ccc2c(c1)OCO2	0	?	0	0	0	0
COc1ccc2c(c1)C(C)=CC(C)(C)N2C(=O)CN1C(=O)CCC1=O	0	?	0	?	0	0
CCOC(=O)CCc1c(C)c2ccc(OCC(=O)N(CC)CC)c(C)c2oc1=O	0	-	0	0	0	10.4µM
O=C(NCc1ccccc1)c1ccc(Cl)cc1	0	0	0	0	0	0
CN1C(=O)C[C@@H](C(=O)N[C@@H](Cc2cnc[nH]2)C(=O)N2CCC[C@H]2C(N)=O)NC1=O	-	0	-	-	-	0
OCCCc1nc2n(n1)C(c1cccs1)C=C(c1ccccc1)N2 (stereo unspecified)	0	0	0	?	0	-
Cc1cc(NC(=O)c2ccccc2Cl)ccc1NC(=O)c1ccccc1Cl	0	0	-	0	0	0
Cn1nc(C(=O)Nc2ccc3c(c2)OCCO3)cc1C(=O)O	20	0	0	0	0	0
O=C(CC1C(=O)NCCN1Cc1cccc(F)c1F)NC1CCCCCC1 (stereo unspecified)	0	0	0	0	0	?
Nc1cc(S(=O)(=O)N2CCCCC2)ccc1Oc1ccccc1	0	0	0	0	-	0
CCCCC1CCC(C(=O)NCC(c2ccco2)N2CCOCC2)CC1 (stereo unspecified)	0	0	0	0	0	0
O=C(Nc1c(Cl)cccc1Cl)c1ccc(-c2ccccc2)cc1	0	0	0	0	0	0
SMILES	Cycloheximide cs	Pf growth 96h	Shiga inhibitor	SARS PLP yeast	NS1 function inh	Pf growth 48h
C/C(O)=C(/C=NCC(=O)O)C(=O)Nc1nccs1	0	0	0	0	-	0
CCCN(CCC)C1=CC(=[N+]2CCCC2)CC(C)(C)C1	0	0.329µM	0	0	0	1.47µM
COc1cccc(/C=N/NC(=O)c2cnn(-c3ccccc3)c2N)c1	46	0	72	0	0	0
CCCN(CC(=O)Nc1ccccc1C)C(=O)C1CC(=O)N(c2cccc(C)c2C)C1 (stereo unspecified)	-	0	-	0	-	0
COCCN1Cc2cccc(C(=O)Nc3ccc4c(c3)OCCO4)c2C1=O	31	0	65	0	0	-
CC(=O)c1ccc(-n2c(CCC(=O)O)ccc2-c2ccc(Cl)cc2)cc1	0	0	0	0	0	0
O=C1C2CC=C(Cl)CC2C(=O)N1CCC[n+]1cccc2ccccc21 (stereo unspecified)	0	?	0	0	0	9.3µM
Cc1ccc(NC(=O)CS(=O)CC(=O)N(c2ccc(C)cc2)C(C)C(=O)NC2CCCCC2)cc1 (stereo unspecified)	0	?	0	0	0	13µM
O=C(COC(=O)CN1C(=O)NC2(CCCC2)C1=O)NCc1ccc(Cl)cc1Cl	-	-	-	0	-	-
CC(C)[C@]1(c2ccccc2)ON(c2ccccc2C(F)(F)F)C1=O	-	4.7µM	-	0	-	1.9µM
CC[n+]1c(C)sc2sc3ccccc3c21	0	?	0	0	0	1.9µM
Cc1nc(NC(=O)CSc2nnc(-c3ccc4c(c3)OCO4)o2)c(Cl)cc1Cl	19	0	+	0	0	0
CCC(C)c1ccc(NC(=S)NCc2cccs2)cc1 (stereo unspecified)	23	0	76	0	0	0
CC12C(=O)N(Cc3ccco3)C(=O)C1C1c3ccccc3C2c2ccccc21 (stereo unspecified)	46	-	0	0	0	?
COc1ccc(S(=O)(=O)Nc2nc3c(s2)CCCC3)cc1	0	?	0	0	-	?
Nc1nc2ccc(C(=O)Nc3ccccc3)cc2s1	93	-	168	0	0	0
CCOC(=O)c1ccc(NC(=S)NN)cc1	0	?	0	0	-	?
Cc1c(-c2ccc(O)cc2)nc2nc(-c3ccccc3)c(-c3ccccc3)nn12	0	2.1µM	0	0	0	0.41µM
O=C(NCc1ccc2c(c1)OCO2)c1ccc(Br)o1	0	0	0	0	0	0
CC1(C)CC(=O)c2cnc(NC(=O)c3ccco3)nc2C1	0	0	84	0	0	0
Cc1ccc(N(CC(=O)Nc2ccc3c(c2)OCCO3)S(=O)(=O)c2c(C)noc2C)cc1	0	0	0	?	0	0
COc1ccccc1NC(=O)CSc1nnc(CCC(=O)Nc2ccccc2F)n1C	0	0	0	0	0	0
C=CCn1c(=O)c2ccccc2n2c(SCC(=O)NC)nnc12	0	0	0	0	0	0
COc1ccccc1N1CCN(/N=C/c2ccc(O)c(O)c2)CC1	38	0	55	0	0	0
CCCC(=O)N1CCCC(c2nc(-c3cccc(OC)c3)no2)C1 (stereo unspecified)	32.0	0	77.0	0	0	0
COc1cc(CCCN2C(N)=NC[C@@H]2Cc2ccc(O)cc2)cc(OC)c1OC	0	2.3µM	0	0	0	?
Cc1cccc(C(=O)NNC(=O)c2ccccc2C)c1	0	0	0	0	0	0
